We go through five molecules from PubChem BioAssay (NCI).

Assay [1] is described as follows: NCI Yeast Anticancer Drug Screen. Data for the rad50 strain (AID 155).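 Note: 0% = growth of vehicle-only cultures of the same strain.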 To be noted: S. cerevisiae rad50 strain growth inhibition, hits give high values. In outline: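 Compounds were tested on a yeast strain with an engineered DNA damage repair alteration; the reported value is growth inhibition normalised to vehicle treatment.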
Assay [2] can be described thus: NCI Yeast Anticancer Drug Screen. Data for the mec2-1 strain (AID 157). To be noted: S. cerevisiae mec2-1 strain, hits give high values. In outline: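 Test agents were screened against the mec2-1 yeast strain, with defined DNA repair or cell cycle alteration. Growth was scored as inhibition against vehicle-only controls.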
A short description of assay [3]: NCI Yeast Anticancer Drug Screen. Data for the sgs1 mgt1 strain (AID 161).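 Note: 0% = growth of cultures given vehicle only.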 To be noted: S. cerevisiae sgs1 mgt1 strain, hits give high values. In outline: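 Inhibition of yeast growth, normalised to vehicle-treated controls, is reported for a strain bearing genetic alterations in DNA damage repair.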
Assay [4] in a line: NCI Yeast Anticancer Drug Screen. Data for the cln2 rad14 strain (AID 165).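 Note: 0% = growth equal to vehicle treated cultures.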 To be noted: S. cerevisiae cln2 rad14 strain, hits give high values. In outline: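 Growth of compound-exposed yeast (cln2 rad14 genotype) measured and expressed as inhibition relative to vehicle.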
Assay [5] is described as follows: NCI Yeast Anticancer Drug Screen. Data for the bub3 strain (AID 167). To be noted: S. cerevisiae bub3 mutant strain, hits give high values. The method, boiled down:
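Growth of a checkpoint-deficient yeast mutant is measured after compound exposure. Values represent inhibition relative to vehicle.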

A short description of assay [6]: NCI Yeast Anticancer Drug Screen. Data for the mlh1 rad18 strain (AID 175). To be noted: S. cerevisiae mlh1 rad18 strain growth inhibition, hits give high values. In outline: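 In this whole-cell yeast screen, a strain with altered DNA damage repair is challenged with compound, and its growth is measured against matched vehicle-treated controls.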
Where [7] appears, read: at 5.0 µM (retest, dose inferred, filed as 0.5).
[8] abbreviates: at 50.0 µM (retest, dose inferred, filed as 5.0).

Compounds without any hit were thinned out: in the full panel of roughly 79,000, 15% have a hit. Unmarked numbers belong to inactive results. The source made the active and inactive calls. Cut-off read from the data, not from the text of the source: active = growth inhibition above about 70%; inactive = the rest.

Regarding `COc1ccc2nc3cccc([N+](=O)[O-])c3c(NCCO)c2c1`, the growth inhibition in assay [1] (setting [7]) was 75% (active); in assay [1] (setting [8]), 95% (active); in assay [1] (at 50.0 µM), 86.6% (active); in assay [2] (setting [7]), 78% (active); in assay [2] (setting [8]), 98% (active); in assay [2] (at 50.0 µM), 90% (active). The growth inhibition in assay [3] (setting [7]) was 82% (active); in assay [3] (setting [8]), 96% (active); in assay [3] (at 50.0 µM), 87.8% (active); in assay [4] (setting [7]) it was 68%; in assay [4] (setting [8]) it was 97% (active); in assay [4] (at 50.0 µM) it was 87.2% (active). Besides, the growth inhibition in assay [5] (setting [7]) was 24%; in assay [5] (setting [8]) it was 86% (active); in assay [5] (at 50.0 µM), 86.9% (active); in assay [6] (setting [7]), 77% (active); in assay [6] (setting [8]), 96% (active); in assay [6] (at 50.0 µM), 87.8% (active).
As for `c1c2c(cc(-n3nnc4c3CCCCCC4)c1-n1nnc3c1CCCCCC3)CCCCCC2`, the growth inhibition is 30% in assay [1] (setting [7]); 30% in assay [1] (setting [8]); 89.4% (active) in assay [1] (at 50.0 µM); 26% in assay [2] (setting [7]); 26% in assay [2] (setting [8]); 90.5% (active) in assay [2] (at 50.0 µM). For the same molecule, the growth inhibition is 23% in assay [3] (setting [7]); 23% in assay [3] (setting [8]); 89.5% (active) in assay [3] (at 50.0 µM); 17% in assay [4] (setting [7]); 17% in assay [4] (setting [8]); 91.1% (active) in assay [4] (at 50.0 µM). For the same molecule, the growth inhibition in assay [5] (setting [7]) was 7%; in assay [5] (setting [8]) it was 7%; in assay [5] (at 50.0 µM), 90.4% (active); in assay [6] (setting [7]) it was 27%; in assay [6] (setting [8]), 27%; in assay [6] (at 50.0 µM) it was 87.3% (active).
On to `Cc1nc(N)nc(-c2ccccc2)c1N=Nc1ccc(Cl)cc1`, for which the growth inhibition is -2% in assay [1] (setting [7]); 61% in assay [1] (setting [8]); 54.9% in assay [1] (at 50.0 µM); 17% in assay [2] (setting [7]); 73% (active) in assay [2] (setting [8]); 29.1% in assay [2] (at 50.0 µM). Also, the growth inhibition in assay [3] (setting [7]) was 1%; in assay [3] (setting [8]), 74% (active); in assay [3] (at 50.0 µM), 23.9%; in assay [4] (setting [7]), -7%; in assay [4] (setting [8]), 56%; in assay [4] (at 50.0 µM), 51.3%. The growth inhibition in assay [5] (setting [7]) is -1%; in assay [5] (setting [8]), 86% (active); in assay [5] (at 50.0 µM) it was 88.2% (active); in assay [6] (setting [7]) it was -13%; in assay [6] (setting [8]) it was 89% (active); in assay [6] (at 50.0 µM), 81.7% (active).
For the molecule `CCN(CC)CC(O)c1ccc2cc(Cl)c3ccccc3c2c1` (stereo not given), the growth inhibition in assay [1] (setting [7]) was 15%; in assay [1] (setting [8]), 99% (active); in assay [1] (at 50.0 µM), 99.5% (active); in assay [2] (setting [7]), 4%; in assay [2] (setting [8]) it was 99% (active); in assay [2] (at 50.0 µM), 99.5% (active). Also, the growth inhibition is 25% in assay [3] (setting [7]); 99% (active) in assay [3] (setting [8]); 99.6% (active) in assay [3] (at 50.0 µM); 8% in assay [4] (setting [7]); 99% (active) in assay [4] (setting [8]); 99.3% (active) in assay [4] (at 50.0 µM). Further, the growth inhibition in assay [5] (setting [7]) is 16%; in assay [5] (setting [8]) it was 98% (active); in assay [5] (at 50.0 µM) it was 99.5% (active); in assay [6] (setting [7]) it was 29%; in assay [6] (setting [8]), 99% (active); in assay [6] (at 50.0 µM), 99.6% (active).
Turning to `CCc1ccc(C(=O)O)c2ccccc12`, the growth inhibition in assay [1] (setting [7]) was -8%; in assay [1] (setting [8]), 81% (active); in assay [1] (at 50.0 µM) it was 68.1%; in assay [2] (setting [7]), 8%; in assay [2] (setting [8]), 48%; in assay [2] (at 50.0 µM), 24.9%. The growth inhibition was -2% in assay [3] (setting [7]); 72% (active) in assay [3] (setting [8]); 35.1% in assay [3] (at 50.0 µM); 8% in assay [4] (setting [7]); 69% in assay [4] (setting [8]); 51.6% in assay [4] (at 50.0 µM). Besides, the growth inhibition in assay [5] (setting [7]) is -6%; in assay [5] (setting [8]) it was 62%; in assay [5] (at 50.0 µM), 8.4%; in assay [6] (setting [7]), -1%; in assay [6] (setting [8]) it was 85% (active); in assay [6] (at 50.0 µM) it was 51.6%.
